This note sets out measurements from PubChem BioAssay.

Experiment [1] can be described thus: small molecules captured by biotinylated probe aFSTL3 – biochemical, small-molecule microarray, fluorescence 635/667, stem cell growth factor project, primary screen (AID 1064).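 Also: measures binding of the biotinylated anti-FSTL3 antibody to printed compounds.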 The settings on record: higher = more signal.
Experiment [2] in a line: binders from COS7 lysate, DM2A8 probe, primary screen, torsin A project, cell lysate, small-molecule microarray, fluorescence 635/667 (AID 1065). The settings on record: higher = more signal, COS7 lysate expressing mutant human TOR1A.
Experiment [3] in a line: small molecules captured by biotinylated probe aFGF2 – biochemical, small-molecule microarray, fluorescence 635/667, stem cell growth factor project, primary screen (AID 1067).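 Also: measures binding of biotinylated aFGF2 protein to printed compounds on slides; z-score merges feature fluorescence and signal-to-noise across triplicate slides.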 The following applies: higher = more signal.
Experiment [4] can be described thus: small molecules captured by biotinylated probe aFGF10 – biochemical, small-molecule microarray, fluorescence 635/667, stem cell growth factor project, primary screen (AID 1071).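 Also: score merges 667 nm spot intensity and signal to noise from triplicate slides.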 The following applies: higher = more signal.
In experiment [5] the target is Neurogenic locus notch homolog protein 2 (Homo sapiens) (UniProt Q04721). Description: small molecules binding Notch2 protein – biochemical, small-molecule microarray, 635 nm fluorescence, stem cell growth factors, primary screen (AID 1073). The following applies: higher = more signal.
Chain of Neurogenic locus notch homolog protein 2 (Homo sapiens) (Q04721 whole entry, looked up, canonical isoform): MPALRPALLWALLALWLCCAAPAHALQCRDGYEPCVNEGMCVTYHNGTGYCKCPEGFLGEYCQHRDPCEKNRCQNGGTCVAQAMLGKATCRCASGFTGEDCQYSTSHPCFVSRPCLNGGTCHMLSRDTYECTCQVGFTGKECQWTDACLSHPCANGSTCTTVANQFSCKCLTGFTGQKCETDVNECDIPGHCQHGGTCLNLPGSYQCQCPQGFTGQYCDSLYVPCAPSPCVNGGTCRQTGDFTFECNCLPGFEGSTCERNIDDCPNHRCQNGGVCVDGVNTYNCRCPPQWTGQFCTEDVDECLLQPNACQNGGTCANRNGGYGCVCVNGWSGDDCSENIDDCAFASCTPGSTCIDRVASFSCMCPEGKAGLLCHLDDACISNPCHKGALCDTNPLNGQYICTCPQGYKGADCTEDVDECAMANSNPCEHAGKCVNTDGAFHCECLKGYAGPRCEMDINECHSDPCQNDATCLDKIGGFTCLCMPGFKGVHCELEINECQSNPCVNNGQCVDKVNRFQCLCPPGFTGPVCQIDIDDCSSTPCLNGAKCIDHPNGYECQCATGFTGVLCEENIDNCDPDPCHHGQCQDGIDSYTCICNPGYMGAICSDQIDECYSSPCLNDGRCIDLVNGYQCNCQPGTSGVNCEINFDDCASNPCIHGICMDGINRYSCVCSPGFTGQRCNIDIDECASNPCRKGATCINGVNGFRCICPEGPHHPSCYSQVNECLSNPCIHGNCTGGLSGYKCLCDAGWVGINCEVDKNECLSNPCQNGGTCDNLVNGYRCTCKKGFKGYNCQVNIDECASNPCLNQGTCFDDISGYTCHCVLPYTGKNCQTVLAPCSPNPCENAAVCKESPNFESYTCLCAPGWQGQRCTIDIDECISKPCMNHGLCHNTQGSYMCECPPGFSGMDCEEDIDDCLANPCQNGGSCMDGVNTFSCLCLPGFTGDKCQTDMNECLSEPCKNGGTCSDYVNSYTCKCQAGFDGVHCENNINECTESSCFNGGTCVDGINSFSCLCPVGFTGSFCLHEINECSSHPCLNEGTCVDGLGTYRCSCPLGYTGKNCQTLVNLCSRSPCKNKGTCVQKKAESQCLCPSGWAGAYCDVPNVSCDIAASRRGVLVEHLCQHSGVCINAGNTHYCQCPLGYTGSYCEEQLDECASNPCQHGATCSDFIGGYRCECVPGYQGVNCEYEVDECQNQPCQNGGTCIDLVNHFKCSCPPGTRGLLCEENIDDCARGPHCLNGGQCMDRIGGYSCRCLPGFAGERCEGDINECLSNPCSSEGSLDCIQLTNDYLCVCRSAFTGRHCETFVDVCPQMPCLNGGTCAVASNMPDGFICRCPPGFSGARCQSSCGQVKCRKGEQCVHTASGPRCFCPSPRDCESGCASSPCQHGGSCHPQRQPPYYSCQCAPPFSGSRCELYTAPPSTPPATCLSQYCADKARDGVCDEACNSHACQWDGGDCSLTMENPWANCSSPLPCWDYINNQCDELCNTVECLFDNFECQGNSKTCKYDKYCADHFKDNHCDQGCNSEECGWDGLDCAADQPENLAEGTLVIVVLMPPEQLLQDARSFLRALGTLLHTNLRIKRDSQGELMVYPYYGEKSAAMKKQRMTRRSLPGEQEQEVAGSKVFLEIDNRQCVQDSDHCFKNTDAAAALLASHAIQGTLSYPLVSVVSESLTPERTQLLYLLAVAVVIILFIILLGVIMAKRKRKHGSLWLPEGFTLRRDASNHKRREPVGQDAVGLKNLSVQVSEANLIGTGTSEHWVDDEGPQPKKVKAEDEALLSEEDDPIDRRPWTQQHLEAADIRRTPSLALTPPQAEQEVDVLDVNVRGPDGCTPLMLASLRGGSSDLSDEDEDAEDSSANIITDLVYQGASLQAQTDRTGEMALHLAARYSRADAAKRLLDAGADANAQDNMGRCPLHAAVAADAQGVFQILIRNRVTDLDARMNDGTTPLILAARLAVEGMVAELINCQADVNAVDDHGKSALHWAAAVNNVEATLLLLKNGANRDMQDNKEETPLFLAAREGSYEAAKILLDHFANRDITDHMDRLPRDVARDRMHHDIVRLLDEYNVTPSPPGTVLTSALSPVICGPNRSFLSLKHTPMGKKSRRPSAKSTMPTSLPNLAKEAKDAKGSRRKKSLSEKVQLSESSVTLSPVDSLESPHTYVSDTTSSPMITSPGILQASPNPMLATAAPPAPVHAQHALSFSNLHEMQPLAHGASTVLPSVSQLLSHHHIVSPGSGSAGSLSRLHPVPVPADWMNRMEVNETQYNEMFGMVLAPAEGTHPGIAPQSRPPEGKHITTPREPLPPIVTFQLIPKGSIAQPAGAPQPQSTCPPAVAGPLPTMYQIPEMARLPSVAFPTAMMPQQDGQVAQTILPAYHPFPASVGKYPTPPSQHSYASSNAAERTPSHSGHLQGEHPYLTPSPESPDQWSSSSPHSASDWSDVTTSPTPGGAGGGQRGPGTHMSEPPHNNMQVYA
Experiment [6] addresses Pro-neuregulin-1, membrane-bound isoform (Homo sapiens) (UniProt Q02297). Description: small molecules binding neuregulin-1 protein – biochemical, small-molecule microarray, fluorescence 635/667, psychiatric disease protein project, primary screen (AID 1075).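 Also: score combines 667 nm spot fluorescence with signal to noise.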 The following applies: NRG1 binding, 635 nm fluorescence, higher = more signal.
The subject of experiment [7] is Neuregulin-1 EGF-like domain. Description: small molecules binding NRG1 EGF domain – biochemical, small-molecule microarray, 635 nm fluorescence, primary screen (AID 1081).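 Also: binding of the protein to compounds printed on small-molecule microarray slides.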 The following applies: higher = more signal.
Experiment [8] is described as follows: FRG1 expression reporter modulators in myotubes – cell-based, C2C12 myotubes, firefly/Renilla luciferase, luminescence, FRG1 inhibition for FSHD, primary screen (AID 1084). The following applies: FRG1 promoter luciferase, higher = more signal, called active from +8 up or from −8 down.
Experiment [9] is described as follows: small molecules captured by biotinylated probe aFST – biochemical, small-molecule microarray, fluorescence 635/667, stem cell growth factor project, primary screen (AID 1086).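 Also: score merges 667 nm fluorescence with signal-to-noise of each printed compound spot.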 The following applies: higher = more signal.
The nature of experiment [10]: binders of probe aHhip on microarray, primary screen, stem cell growth factor project, biochemical, small-molecule microarray, fluorescence 635/667 (AID 1087).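 Also: score merges spot fluorescence at 667nm with spot signal to noise ratio.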 The following applies: higher = more signal.
Experiment [11] has as its system PRMT1 (protein arginine N-methyltransferase 1). The experiment is described as follows: small molecules binding arginine methyltransferase PRMT1 – biochemical, small-molecule microarray, 635 nm fluorescence, primary screen (AID 1088).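 Also: binding of Prmt1 protein to compounds spotted on small-molecule microarray slides.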 The following applies: higher = more signal.
Experiment [12] in a line: growth effects on S. cerevisiae YJM789 – YJM789 clinical isolate, OD600, 24 h, basal, primary screen (AID 1089).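 Also: growth of clinical yeast isolate S. cerevisiae YJM 789 seeded 1000 cells per well; test concentration not given here.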 The following applies: higher = more signal, called active from +8 up or from −8 down.
Experiment [13] is described as follows: S. pombe growth modifiers, basal conditions – strain 972, OD600, 24 h, no modulator, primary screen (AID 1090).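 Also: basal condition with compound alone and no growth modifier present; test concentration not given here.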 The settings on record: S. pombe 972 growth, higher = more signal, called active from +8 up or from −8 down.
A short description of experiment [14]: budding yeast growth modifiers under rapamycin – strain BY4716, OD600, 96 h, primary screen (AID 1091). Also: test concentration not given here. The following applies: S. cerevisiae BY4716 + rapamycin, higher = more signal, called active from +8 up or from −8 down.
The target in experiment [15] is Torsin-1A-interacting protein 2 (Homo sapiens) (UniProt Q8NFQ8). Description: small molecules binding lysate-expressed LULL1 – cell lysate, human LULL1 lysate, 635/667 nm fluorescence, primary screen (AID 1092).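 Also: probe is lysate of COS7 cells overexpressing human LULL1; score merges per-feature 667 nm fluorescence with signal-to-noise.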 The following applies: small-molecule microarray, hLULL1 lysate binding, 635 nm fluorescence; higher = more signal.
Chain of Torsin-1A-interacting protein 2 (Homo sapiens) (Q8NFQ8 whole entry, looked up): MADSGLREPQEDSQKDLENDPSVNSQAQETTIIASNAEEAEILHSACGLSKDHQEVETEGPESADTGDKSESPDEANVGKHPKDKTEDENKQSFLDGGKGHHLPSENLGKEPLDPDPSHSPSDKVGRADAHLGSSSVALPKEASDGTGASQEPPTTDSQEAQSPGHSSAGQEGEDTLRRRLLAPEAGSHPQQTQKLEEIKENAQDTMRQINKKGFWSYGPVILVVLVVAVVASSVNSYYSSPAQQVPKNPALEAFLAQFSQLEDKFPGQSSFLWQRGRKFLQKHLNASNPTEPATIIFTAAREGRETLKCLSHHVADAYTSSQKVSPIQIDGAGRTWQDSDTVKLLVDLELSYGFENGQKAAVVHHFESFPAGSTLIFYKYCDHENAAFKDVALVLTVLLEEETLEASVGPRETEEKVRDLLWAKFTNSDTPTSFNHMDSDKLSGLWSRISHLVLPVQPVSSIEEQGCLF
Experiment [16] can be described thus: optical density change of DRC41 E. coli – strain DRC41, OD650, 24 h, E. coli filamentation project, primary screen (AID 1093).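 Also: MC1000 strain lacking acrAB efflux and sulA so SOS filamentation is blocked; test concentration not given here.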 The settings on record: E. coli DRC41 growth, higher = more signal, called active from +8 up or from −8 down.
The nature of experiment [17]: probe aLefty2 binding to arrayed compounds – biochemical, biotinylated probe, 635/667 nm fluorescence, primary screen (AID 1094).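 Also: score merges spot fluorescence near 667 nm with spot signal-to-noise ratio.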 The following applies: small-molecule microarray, higher = more signal.
In experiment [18] the test system is Noggin (protein binding on small-molecule microarray). Description: small molecules binding Noggin protein – biochemical, 635/667 nm fluorescence, primary screen (AID 1095).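 Also: score merges 667 nm feature fluorescence with signal to noise over triplicate slides.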 The settings on record: 635 nm fluorescence, higher = more signal.
Experiment [19] addresses Neurogenic locus notch homolog protein 3 (Homo sapiens) (UniProt Q9UM47). Description: small molecules binding NOTCH3 protein – biochemical, 635/667 nm fluorescence, primary screen (AID 1096). The settings on record: small-molecule microarray, 635 nm fluorescence, higher = more signal.
A short description of experiment [20]: probe aEGFR binding to arrayed compounds – biochemical, biotinylated probe, 635/667 nm fluorescence, primary screen (AID 1097).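 Also: probe is a biotinylated anti-EGFR antibody binding compounds printed on slides; score combines fluorescence near 667 nm and signal to noise of each spot.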 The following applies: small-molecule microarray, higher = more signal.

The source made the active and inactive calls.

Chain of Pro-neuregulin-1, membrane-bound isoform (Homo sapiens) (Q02297 whole entry, looked up, the tested form may be a part, canonical isoform): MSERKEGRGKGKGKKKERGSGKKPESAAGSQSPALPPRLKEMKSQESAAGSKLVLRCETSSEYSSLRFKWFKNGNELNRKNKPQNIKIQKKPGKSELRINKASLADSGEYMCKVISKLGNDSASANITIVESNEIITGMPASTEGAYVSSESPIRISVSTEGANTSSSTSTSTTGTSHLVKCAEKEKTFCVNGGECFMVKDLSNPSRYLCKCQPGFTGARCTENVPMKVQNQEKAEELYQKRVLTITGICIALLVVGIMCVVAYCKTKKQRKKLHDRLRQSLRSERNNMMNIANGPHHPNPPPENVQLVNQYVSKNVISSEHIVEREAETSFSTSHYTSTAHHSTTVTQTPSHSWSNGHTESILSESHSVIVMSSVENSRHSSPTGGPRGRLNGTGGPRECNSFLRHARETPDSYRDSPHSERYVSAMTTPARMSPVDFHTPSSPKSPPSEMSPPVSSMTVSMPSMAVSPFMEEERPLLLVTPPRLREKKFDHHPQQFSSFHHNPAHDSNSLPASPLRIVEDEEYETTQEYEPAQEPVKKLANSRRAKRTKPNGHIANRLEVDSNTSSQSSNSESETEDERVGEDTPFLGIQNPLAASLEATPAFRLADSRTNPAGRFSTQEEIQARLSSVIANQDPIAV

In the case of `Cc1ccc(C2C3C(=O)CC4C(=O)N(c5ccccc5)C(=O)C4C3CN2S(=O)(=O)c2ccc(C)cc2)cc1` (stereo not given), the composite z-score in experiment [1] is 0.469; in [2], 0.204; in experiment [3], 0.292; in experiment [4], 0.59; in experiment [5] it was 1.57; in [6], 1.25. For the same compound, the composite z-score came out at 1.32 in [7]; 1.58 in experiment [9]; 0.365 in experiment [10]; 1.32 in experiment [11]; 2.93 in experiment [15]; 0.571 in [17]. The figures for the composite z-score in [18], in experiment [19] and in experiment [20] were 0.0835, 1.12 and 0.786, respectively. Besides, the z-score is 0.0035 (inactive) in [8]; 0.799 (inactive) in experiment [12]; 0.499 (inactive) in experiment [13]; 1.45 (inactive) in experiment [14]; 0.0125 (inactive) in experiment [16].

With `COC(=O)C(CC#Cc1ccc2c(c1)[C@]1(C(=O)N2)[C@H](c2ccccc2OCCO)N2[C@H](c3ccccc3)[C@H](c3ccccc3)OC(=O)[C@H]2[C@@H]1C(=O)O)C(=O)OC`, the composite z-score was 0.187 in experiment [1]; 0.856 in experiment [2]; 0.0876 in experiment [3]; 0.866 in experiment [4]; 0.275 in [5]; 1.65 in experiment [6]. Further, the composite z-score worked out at 1.32 in experiment [7]; 0.411 in experiment [9]; 0.426 in [10]; 1.57 in [11]; 2.37 in experiment [15]; 0.264 in experiment [17]. The composite z-score in experiment [18] was 0.793; in experiment [19], 0.691; in experiment [20] it was -0.0032. In addition, the z-score in experiment [8] is -0.173 (inactive); in [12], 2.46 (inactive); in experiment [13] it was 0.521 (inactive); in experiment [14], -0.188 (inactive); in experiment [16], 0.871 (inactive).

Regarding `C=C(/C(=C/C[C@H](OC(C)=O)c1ccc(OCCO)cc1)c1cc(C(=O)OC)ccc1OC)C(C)C`, the composite z-score in experiment [1] is -0.183; in experiment [2], 0.585; in experiment [3], -0.145; in experiment [4], 0.41; in [5], 0.219; in experiment [6], 1.17. The composite z-score in experiment [7] was 0.376; in [9], 0.388; in experiment [10], -0.175; in [11], 1.55; in experiment [15] it was 2.79; in experiment [17], -0.0616. Also, the composite z-score is 1.39 in experiment [18], 0.51 in experiment [19] and -0.0828 in experiment [20]. Moreover, the z-score in experiment [8] is -0.863 (inactive); in experiment [12] it was 0.71 (inactive); in experiment [13] it was -0.299 (inactive); in experiment [14], -0.874 (inactive); in experiment [16], 0.806 (inactive).

On to `CCOC(=O)C[C@H]1[C@H](OC(=O)c2ccc(C(=O)c3ccccc3)cc2)[C@@H](NC(=O)Cc2ccc(OC)cc2)c2cc(OCCCO)ccc2N1C(=O)c1ccc2ccccc2n1`, for which the composite z-score in [1] is -0.537; in experiment [2], 0.0267; in experiment [3] it was -0.0887; in experiment [4], 0.371; in experiment [5], 0.298; in experiment [6], 0.843. Besides, the composite z-score was 0.325 in [7]; 0.612 in experiment [9]; -0.0994 in [10]; 0.794 in experiment [11]; 1.6 in experiment [15]; 0.0768 in experiment [17]. Moreover, the composite z-score was 0.666 in experiment [18], 1.16 in experiment [19] and 0.0182 in experiment [20]. For the same compound, the z-score in experiment [8] is -2.62 (inactive); in experiment [12], 0.328 (inactive); in [13], -0.22 (inactive); in experiment [14], 0.605 (inactive); in experiment [16], 0.213 (inactive).

`COC(=O)[C@@]1(Cc2ccc(OC)cc2)[C@H]2c3cc(C(=O)N4CCCC4)n(CCSCCO)c3C[C@H]2CN1C(=O)c1ccccc1`: the composite z-score was 0.32 in [1]; -0.399 in experiment [2]; 0.46 in experiment [3]; 0.651 in [4]; 1.69 in experiment [5]; 1.86 in [6]. Further, the composite z-score in experiment [7] was 1.4; in experiment [9], 1.3; in [10], 0.455; in [11] it was 0.416; in experiment [15], 3.38; in experiment [17], 0.172. Also, the composite z-score was -0.492 in [18], 0.671 in experiment [19] and 0.157 in [20]. Also, the z-score in experiment [8] was -0.15 (inactive); in experiment [12], 0.786 (inactive); in experiment [13], 1.72 (inactive); in experiment [14], 1.25 (inactive); in experiment [16], -0.647 (inactive).
